HT1080 IDH1KD tx: kills HT-1080 cells with IDH1 knockdown; HT-1080 IDH1 knockdown viability, ATP luminescence, 48 h; AID 686971; Potency, µM (series often up to 46.1 µM), without a hit: top-dose activity, negative = toxicity, usual class: cytotoxic; 2% of 360,000 active;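 note: potency is the fitted concentration of half-maximal effect; 0% = DMSO wells and -100% = cell-free medium wells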
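Knockdown cells (IDH1KD HT-1080) received compounds 2 h after plating at 750 cells/well and were kept 48 h at 37 °C in 5% FBS RPMI. A CellTiter-Glo luminescence read gave % activity for curve fitting.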
DT40 TDP1 CPT: DT40-hTDP1 cell growth loss with CPT; 12% of 420,000 active; chicken DT40 Tdp1-/-;hTDP1 cells + 20 nM CPT, ATP luminescence, 48 h; Potency, µM (titrated, usually from 46.2 µM), for the others: at the top dose activity change, negative = growth inhibition, usual class: inhibitors; note: potency is the fitted concentration of half-maximal effect; nearly all actives have a fitted effect of over 55% in size
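Chicken DT40 Tdp1-/- cells complemented with human TDP1, 400 cells/well, exposed to compounds plus 20 nM camptothecin for at least 48 h at 37 C; viability read as ATP content by CellTiter-Glo luminescence.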
IL1B secr inh: blocks inflammasome-driven IL-1 beta release; THP-1 LPS/ATP IL-1B secretion, AlphaLISA, 16 h; hits give low values; AID 743279; 4.7% of 360,000 active; activity change, % at 57.5 µM; in the data active = activity change below about -50%; inconclusive = mostly about -30% to -49%
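THP-1 cells pretreated 1 hr with compounds (up to 57.5 uM final), then stimulated with LPS (250 ng/mL final) plus ATP (1.25 mM final); secreted IL-1B measured by AlphaLISA after 16 hr, decreased signal indicating inhibition.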
TDP1 cell noCPT: qHTS for Inhibitors of human tyrosyl-DNA phosphodiesterase 1 (TDP1): qHTS in cells in absence of CPT. DT40 Tdp1-/- hTDP1 cells, no CPT, ATP luminescence, 48 h. Potency, µM (top dose mostly 46.2 µM), for the others: at the highest dose activity change, negative = growth inhibition, hits mostly inhibitors. 15% of 420,000 active. AID 686978, 2013; note: potency is the fitted concentration of half-maximal effect; nearly all actives have a fitted effect of over 55% in size
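Camptothecin absent (DMSO only). Human TDP1-complemented DT40 knockout cells, 400 cells/well, 37 °C for minimum 48 hr; ATP measured via CellTiter-Glo, 30 min dark incubation, luminescence.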
HT1080-NT tox: kills 2HG-producing HT-1080-NT fibrosarcoma cells; Potency, µM (highest dose often 46.1 µM), for inactives: at the top dose activity, negative = less viability, actives largely listed as cytotoxic; HT-1080-NT fibrosarcoma viability, CellTiter-Glo ATP luminescence, 48 h; AID 686970; 1.6% of 360,000 active;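 note: NT is the 2HG producing partner of a matched IDH1 knockdown line; potency is the fitted concentration of half-maximal effect; 0% = DMSO-treated cells and -100% = media-only wells without cells; nearly all actives have a fitted effect of over 55% in size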
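HT-1080-NT; 750 cells/well; 5% FBS RPMI; 48 h compound, 37 degrees C; CellTiter-Glo luminescence; curve fitting and curve-class assignment.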
ALOX12 inh: blocks human arachidonate 12S-lipoxygenase; 1.1% of 580,000 active; purified 12hLO, xylenol orange hydroperoxide absorbance; Potency, µM (top dose mostly 108 µM), for inactives: at the top dose activity change, negative = inhibition, actives largely listed as inhibitors; P18054; AID 1671190; note: potency is the fitted concentration of half-maximal effect
Target sequence (P18054 whole entry, looked up): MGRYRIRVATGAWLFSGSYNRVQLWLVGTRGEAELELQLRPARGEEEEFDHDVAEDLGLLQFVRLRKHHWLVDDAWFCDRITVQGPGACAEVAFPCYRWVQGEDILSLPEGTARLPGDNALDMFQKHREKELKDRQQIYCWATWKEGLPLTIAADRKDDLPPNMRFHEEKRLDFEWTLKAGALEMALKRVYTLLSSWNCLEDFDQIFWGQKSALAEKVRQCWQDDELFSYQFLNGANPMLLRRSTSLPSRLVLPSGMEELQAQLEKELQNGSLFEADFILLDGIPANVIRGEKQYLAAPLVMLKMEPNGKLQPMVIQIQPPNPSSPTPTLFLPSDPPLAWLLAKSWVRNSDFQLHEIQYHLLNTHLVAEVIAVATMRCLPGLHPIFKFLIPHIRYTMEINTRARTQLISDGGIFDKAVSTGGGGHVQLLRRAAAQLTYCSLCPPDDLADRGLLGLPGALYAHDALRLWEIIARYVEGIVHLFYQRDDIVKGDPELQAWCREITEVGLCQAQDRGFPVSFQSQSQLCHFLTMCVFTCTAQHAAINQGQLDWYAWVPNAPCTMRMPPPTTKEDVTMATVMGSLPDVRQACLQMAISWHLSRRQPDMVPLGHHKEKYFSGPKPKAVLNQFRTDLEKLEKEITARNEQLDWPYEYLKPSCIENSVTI
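Purified human 12hLO at 150 nM in 25 mM Hepes, 0.01% Triton X-100, pH 7.0, preincubated 15 min at room temperature with compound. Reaction started with 40 uM arachidonic acid, 30 min at room temperature. Hydroperoxide measured by Fe-xylenol orange, 573/405 nm absorbance ratio.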
Starred values were filed as active, the others as inactive; i = inactive; ? = inconclusive; · = no result shown; [ ] = another dose, or the depositor's remark. The full list was thinned out, with hits kept by preference. Unless noted, calls come from the whole dose curve; as a rule, active = well fitted curve in the direction sought with a large enough effect; inconclusive = small, poorly fitted or top-dose-only effect, or another doubt; inactive = no such curve, though single readings can be large; an effect the other way counts as inactive or inconclusive. Unless noted, % is set by controls: 0 for no effect and ±100 for the full control effect.

SMILES | HT1080 IDH1KD tx | DT40 TDP1 CPT | IL1B secr inh | TDP1 cell noCPT | HT1080-NT tox | ALOX12 inh
CCOC(=O)[C@@H]1CSCCS(=O)(=O)N1Cc1ccccc1 | · | · | · | · | · | -6%
COc1ccc(-c2nc(Cn3nnc(C(=O)Nc4ccccc4F)c3N)c(C)o2)cc1 | · | · | · | · | · | 3%
O=C1Cc2ccccc2C(=O)N1c1cccc(Cl)c1 | 5% | -27% | 12 | -29% | 11% | -22%
C[C@@H](C(=O)NCc1ccc(S(C)(=O)=O)cc1)[C@@H]1C[C@@]1(C)[C@@H](NC(=O)OCc1ccccc1)c1ccccc1 | 0% | 21µM* | -4 | 15µM* | 9% | -5%
COc1ccccc1CNC(=O)C1CCCN(c2nnc(-n3c(C)ccc3C)s2)C1 (stereo not given) | · | 16µM* | · | ? | · | -7%
N#Cc1cc(C#N)c(N2CCN(c3ccccn3)CC2)nc1N | 2% | ? | 31 | 22µM* | 7% | 16%
O=C(CN1CCCC1)Nc1ccc(-c2nc3cc(NC(=O)CN4CCCC4)ccc3o2)cc1 | ? | 18µM* | -56* | 12µM* | ? | -9%
C=CCn1c(COc2ccccc2F)nnc1SCC(=O)c1c[nH]c2ccccc12 | -13% | 26µM* | -3 | 23µM* | 0% | -4%
Cc1ccc(C)c(Cn2c3ccccc3c3cnn(CC(=O)NCCCN4CCCCC4)c(=O)c32)c1 | ? | ? | ? | 16µM* | ? | -20%
CC(C)Cn1c(N)c(C(=O)COC(=O)c2ccccc2Cl)c(=O)n(C)c1=O | 0% | ? | 1 | ? | -15% | 119%
C#CC1(O)CCCC2C3CCC4CC(OC(C)=O)CCC4(C)C3C(=O)CC21C (stereo not given) | -16% | 23µM* | 3 | 21µM* | -22% | 1%
CCCCNC(=O)c1cccc2c1CCN2C(=O)C1CC1 | · | · | · | · | · | -15%
COc1ccc2c(c1OC)C(CC(C)=O)N1CCc3cc4c(cc3C1C2=O)OCO4 (stereo not given) | · | · | · | · | · | -17%
COc1ccc(OC)c2sc(N(Cc3cccnc3)C(=O)c3ccco3)nc12 | · | ? | · | 21µM* | · | ?
O=C(Nc1ccc(Br)cc1)c1cccc(S(=O)(=O)Nc2ccccn2)c1 | -12% | -17% | i | 16µM* | -17% | 1%
O=C(Nc1ccc(F)cc1)c1nc[nH]c1C(=O)Nc1ccccc1[N+](=O)[O-] | 10% | ? | 10 | 1.3µM* | 8% | -4%
COCCOCCn1c(/C=C/c2ccccc2)nc2ccccc21 | ? | ? | -3 | ? | ? | 27%
Cn1c(=O)c2c(nc(N3CCCCC3)n2CC(O)COc2ccccc2)n(C)c1=O (stereo not given) | 2% | ? | 13 | 16µM* | 2% | 0%
COCC(=O)Nc1cc(C(=O)N2CC3CCCC2C3)c2c(c1)nc(-c1ccncc1)n2C (stereo not given) | · | 6%[9.04 µM] | · | -7% | · | 8%
O=C(/C=C/c1ccc(-c2ccccc2Cl)o1)c1ccc(F)cc1 | · | · | · | · | · | 11µM*
CC(C)N1C[C@H](O)C[C@H]1c1nnc2n1CCN(C(=O)c1ccncc1)CC2 | · | · | · | · | · | -1%
CCCn1c(O)c(N=NC(=O)c2cccnc2)c2cc(Br)ccc21 | -22% | 16µM* | 51 | ? | 18µM* | 7%
Cc1ccsc1C(=O)c1ccccc1 | · | · | · | · | · | 45%
CN(Cc1ccco1)C(=O)c1ccc(S(C)(=O)=O)cc1 | · | · | · | · | · | 36%
COCCNC(=O)CS(=O)(=O)Cc1nc(-c2cccc(Cl)c2)oc1C | · | · | · | · | · | -37%
SMILES | HT1080 IDH1KD tx | DT40 TDP1 CPT | IL1B secr inh | TDP1 cell noCPT | HT1080-NT tox | ALOX12 inh
N#C/C(=C\c1cn(Cc2ccc(F)cc2)c2ccccc12)C(=O)NCc1ccco1 | ? | 18µM* | 16 | ? | ? | ?
Cc1cc(C)c(NC(=O)Cn2c(=O)c3cccn3c3ccccc32)c(C)c1 | 7% | ? | 10 | -26% | 4% | ?
O=C1CCCCCN1CC(=O)N1CCCC(OCc2ccccc2)C1 (stereo not given) | · | · | · | · | · | 38%
O=C(O)c1cccnc1Sc1ccc(F)cc1 | · | · | · | · | · | -4%
O=C(NCCCN1CCOCC1)c1ccc2c(=O)n(Cc3ccccc3)c(=S)[nH]c2c1 | 16µM* | -23% | -73* | ? | 18µM* | 11%
COc1ccc(NC(=O)CSc2ccc3ccccc3c2)cc1S(=O)(=O)N1CCCCC1 | -3% | 23µM* | -4 | 16µM* | -1% | -10%
COc1ccccc1OCc1cc(C(=O)N2CCN(c3cnccn3)CC2)n[nH]1 | · | · | · | · | · | 41%
CCc1cccc(NC(=O)CCc2c(C)nn(-c3ccc(N4CCOCC4)nn3)c2C)c1 | -2% | ? | -7 | ? | -3% | 6%
COc1ccccc1Cc1c(-c2ccc(OC)c(OC)c2)nc2c(C)cc(Br)cn12 | ? | ? | -17 | ? | ? | ?
O=C(CS(=O)(=O)c1ccc(Cl)cc1)Nc1nc2ccc(Br)cc2s1 | · | ? | · | 23µM* | · | ?
Oc1ccc(-c2csc(Nc3ccccn3)n2)cc1O | -23% | 5.2µM* | ? | 2.6µM* | -21% | 20µM*

Bioassay records: PubChem BioAssay, National Center for Advancing Translational Sciences (NCATS)
